Values joined by “and” are separate entries in the source; they are usually repeats but may differ in a detail not shown here. Identical values can stand only once. The campaign covered roughly 6,400 compounds. About 610 (9.5%) were called active. What follows is part of a selection rich in actives, with near analogues and random picks from the rest. Unmarked numbers belong to inactive results. No stated cut-off is given here; in the data, active means activity change below about -70%; inconclusive means no clear call, values can overlap the other calls; inactive means above that.

From PubChem BioAssay AID1259421 (Broad Institute, 2018) come the findings set out here.

The experiment is described as follows: T. gondii ME49Luc in HeLa cells, luciferase assay, 72 h, no IFN-y (AID 1259421). Particulars: active compounds read low, concentration not given here.
For the compound `Cn1cc(C(=O)C(=O)N[C@H]2CN3CCC2CC3)c2ccccc21`, the activity change, negative = inhibition was 3.13% and -2.73%.
The same measure for `CC(=O)O[C@@H]1CC2C(C)(C)C(=O)C=C[C@]2(C)C2CC[C@]3(C)C(=CC(=O)O[C@H]3c3ccoc3)[C@@]21C` (stereo partly drawn): -83.5% (active).
Under `OC1CC2CCCC(C1)N2Cc1ccccc1` (stereo not drawn) stands 4.85%; under `CN1[C@@H]2CC[C@H]1CC(OC1c3ccccc3CCc3ccccc31)C2` (stereo partly drawn), 15.8%; under `CCCN(CCC)C1CCc2ccc(O)cc2C1` (stereo not drawn), -0.0815% and 4.46%.
The same measure for `O=C(O)c1ccc2[nH]cc(CCCCN3CC=C(c4ccccc4)CC3)c2c1`: 8.65% and 4.54%; for `Cc1c(C(=O)c2cccc3ccccc23)c2cccc3c2n1[C@@H](CN1CCOCC1)CO3`: 46.7%.
Turning to `C=C1[C@@H](C)[C@H]2[C@H](Cc3ccccc3)NC(=O)[C@]23OC(=O)/C=C\[C@H](O)CCC[C@@H](C)C/C=C/[C@H]3[C@@H]1O`, the activity change, negative = inhibition is -85.5% (active).
Under `O=C(O)COc1ccc(Cl)cc1Cl` stands 5.11%.
The same measure for `COc1ccc2c(c1)[C@]13CCCC[C@H]1[C@H](C2)N(C)CC3`: 16.4%; for `CC(=O)OCC1=C(C(=O)O)N2C(=O)[C@@H](NC(=O)CCCC(N)C(=O)O)C2SC1.[Zn]` (stereo partly drawn): 20.4%.
Under `CC1OC(OC2CC(O)C3(CO)C4C(O)CC5(C)C(C6=CC(=O)OC6)CCC5(O)C4CCC3(O)C2)C(O)C(O)C1O` (stereo not drawn) stands -83.7% (active); under `C[C@@H]1O[C@@H](O[C@H]2CC[C@]3(C=O)C4CC[C@]5(C)[C@@H](C6=CC(=O)OC6)CC[C@]5(O)C4CC[C@]3(O)C2)[C@H](O)[C@H](O)[C@H]1O` (stereo partly drawn), -76.4% (active).
In the case of `COC(=O)N1CCN(C(=O)Cc2ccc(Cl)c(Cl)c2)C(CN2CCCC2)C1` (stereo not drawn), the activity change, negative = inhibition was 6.7%.
Under `NC(=NCc1ccc(Cl)cc1)SCCCc1cnc[nH]1` stands -1.21% and -3.65%.
As for `C[C@]12C=CC(=O)C=C1CCC1C2CC[C@]2(C)C(=O)CCC12` (stereo partly drawn), the activity change, negative = inhibition is 3.57%.
The same measure for `CCOC(=O)c1ncc2[nH]c3ccc(OCc4ccccc4)cc3c2c1COC`: -0.724% and 16.8%; for `CCCn1c(C)c(C(=O)c2cccc3ccccc23)c2ccccc21`: 93.6%; for `CN(C)c1ccc(/C=C2\CCCN=C2c2cccnc2)cc1`: -1.7% and -12.2%.
The same measure for `O=C(NC(=O)c1c(F)cccc1F)Nc1cc(Cl)c(OC(F)(F)C(F)C(F)(F)F)cc1Cl` (stereo not drawn): -81.8% (active) and -81.1% (active); for `C/C(=C\C(N)C(=O)O)CP(=O)(O)O` (stereo not drawn): -4.78%; for `N#Cc1ccccc1-c1cc(-c2ccccn2)cn(-c2ccccc2)c1=O`: 3.7%.
The same measure for `C[C@]12CC[C@H](O)C[C@@H]1CC[C@@H]1[C@H]2CC[C@]2(C)C(=O)CC[C@@H]12`: 6.71%; for `C[C@]12CCC3[C@@H](CC[C@@]45O[C@@H]4C(=O)C(C#N)C[C@]35C)C1CC[C@@H]2O` (stereo partly drawn): -74.3% (active).
In the case of `C[C@]12[C@H](O)CC3C(CC[C@@H]4C[C@@H](O)CC[C@]34C)[C@@]1(O)CC[C@@H]2C1=CC(=O)OC1` (stereo partly drawn), the activity change, negative = inhibition was -84.3% (active).
The same measure for `CN(C)CCc1ccc(O)cc1`: 15.3% and 3.73%.
The same measure for `COc1ccc(C[C@H]2NC[C@H](O)[C@H]2OC(C)=O)cc1`: -80.3% (active) and -86.5% (active); for `CC(=O)Oc1ccc(Cl)c2cccnc12`: -3.09%.
On to `CC(C)CC(NC(=O)C(Cc1ccccc1)NC(=O)CNC(=O)[C@H](C)NC(=O)C(N)Cc1ccc(O)cc1)C(=O)N[C@H](CCCN=C(N)N)C(=O)O` (stereo partly drawn), for which the activity change, negative = inhibition was 10.6%.
`Cc1cccc(C(C)c2cnc[nH]2)c1C` (stereo not drawn): the activity change, negative = inhibition was 15.9% and 24.6%.
Under `COc1cc2c3cc1Oc1c(OC)c(OC)cc4c1[C@@H](Cc1cccc(c1)Oc1ccc(c(O)c1)C[C@@H]3N(C)CC2)N(C)CC4` stands -11.3%; under `N#CC(C#N)=NNc1cccc(Cl)c1`, 9.63%.
As to `C[C@]12CC[C@H]3[C@@H](CC[C@@]45O[C@@H]4C(=O)C(C#N)C[C@]35C)[C@@H]1CC[C@@H]2O` (stereo partly drawn), the activity change, negative = inhibition was 6.81%.
For `CC(C)(C)CC(C)(C)c1ccc(O)cc1`, the activity change, negative = inhibition was 5.73%.
Under `CC(=O)O[C@@]12CO[C@@H]1C[C@H](O)[C@@]1(C)C(=O)[C@H](O)C3=C(C)[C@@H](O)C[C@@](O)([C@@H](OC(=O)c4ccccc4)[C@H]21)C3(C)C` stands -60.3% and 13.9%; under `NC(=O)c1cn(C2OC(CO)[C@H](O)[C@@H]2O)c2ncnc(N)c12` (stereo partly drawn), -91.9% (active).
Under `CNCC/C=C/c1cccnc1` stands 9.5%.
The same measure for `C/C(=C\c1csc(C)n1)[C@@H]1C[C@@H]2O[C@@H]2CCC[C@H](C)[C@H](O)[C@@H](C)C(=O)C(C)(C)[C@@H](O)CC(=O)O1`: -69.4%.
Regarding `COC1(C[S@@](=O)c2ccccc2)CCN(CCc2c[nH]c3ccc(F)cc23)CC1`, the activity change, negative = inhibition is 22.1%.
Under `C[C@H](N)Cc1cnc[nH]1` stands 10.9%; under `CC(C)(C)c1cc(C=C(C#N)C#N)cc(C(C)(C)C)c1O`, -90.8% (active) and -88.7% (active).
Under `CCCCC/C=C\C/C=C\C/C=C\C/C=C\CCCC(=O)NCc1ccc(O)c(OC)c1` stands 8.17%; under `CC(C)(C)NC[C@H](O)COc1cccc2[nH]c(C#N)cc12`, 0.543%.
Under `COC(=O)CN1CN(c2ccccc2)C2(CCN(Cc3cccc4ccccc34)CC2)C1=O` stands -6.13%; under `CC(C)[C@]12O[C@H]1[C@@H]1O[C@]13[C@]1(O[C@H]1C[C@H]1C4=C(CC[C@@]13C)C(=O)OC4)[C@@H]2O`, -86.5% (active).
As for `C=C(C)[C@@H]1CCC(C)=C[C@H]1c1c(OC)cc(C)cc1OC`, the activity change, negative = inhibition was 13.1% and 2.72%.
The same measure for `COc1cc([C@@H]2c3cc4c(c(O)c3C[C@H]3COC(=O)[C@@H]32)OCO4)cc(OC)c1OC`: -71.9% (active); for `C/C(=C\c1csc(C)n1)[C@H]1C[C@@H]2O[C@]2(C)CCC[C@H](C)[C@H](O)[C@@H](C)C(=O)C(C)(C)[C@H](O)CC(=O)O1`: -73.6% (active); for `N#CC(C#N)=NNc1ccc(OC(F)(F)F)cc1`: 20%.
Under `CC(=O)N(C)c1cccc(-c2ccnc3c(C(=O)c4cccs4)cnn23)c1` stands 42.5%; under `Cc1o[nH]c(=O)c1CC(N)C(=O)O` (stereo not drawn), 3.8%.
Under `Oc1ccc2c(c1)[C@@]13CCCC[C@@]1(O)[C@@H](C2)N(CC1CCC1)CC3` stands 18.4%.
Turning to `C[C@]12CC[C@H](O)C[C@H]1CC[C@@H]1[C@@H]2CC[C@]2(C)[C@@H](C3=CC(=O)OC3)CC[C@]12O`, the activity change, negative = inhibition was -86.6% (active).
